From ChEMBL document CHEMBL4513216, “Probing the Open Global Health Chemical Diversity Library for Multistage-Active Starting Points for Next-Generation Antimalarials” (ACS Infect Dis, 2020)
Among all 69,000 compounds or so, about 8,600 (12%) showed an effect of 50% or more. This is one part of a sample in which strong results are shown more often than they occur.

Tested on: Plasmodium berghei
Assay: Screen against P. berghei liver stage (PbLuc), transformed with Luciferase, at 10uM
Assay type: functional, HepG2
Conditions: tested at 10 uM

| SMILES | INHIBITION [%] |
| --- | --- |
| CCOC(=O)[C@@H]1[C@@H](c2ccccc2)CN2CCN(C(=O)N(C)C)C[C@H]12 | 32.1 |
| O=C(NCc1ccccc1OCC1CC1)C1CCOC1 (stereo not drawn) | 56.5 |
| CCc1nccn1C1CCCN(C(=O)c2ccn(C)c(=O)c2)C1 (stereo not drawn) | 2.9 |
| NCC1CCC(C(NC(=O)CC2CCCC2)c2ccccn2)CC1 (stereo not drawn) | 1.11 |
| O=C(c1cnoc1)N1CCC[C@]2(C[C@@H](Oc3ccccn3)CO2)C1 | -27.9 |
| CNC(=O)CCc1cc(C2CCN(c3cnccn3)CC2)nc(C)n1 | 15.85 |
| CN1CC(=O)N(c2cccnc2)CC12CCN(C(=O)c1cccn1C)C2 (stereo not drawn) | -46.8 |
| CC(C)CN(CCc1ccccc1)Cc1nc2c(cnn2C)c(=O)[nH]1 | 29.2 |
| CCc1ccc(NC(=O)C(C)Nc2cccc3c2OCCO3)cc1 (stereo not drawn) | 21.3 |
| CCN1CC[C@@]2(C(=O)N3CCCC3)CCN(S(C)(=O)=O)CC[C@@H]12 | -45.5 |
| O=C(NCc1cccs1)[C@@H]1CC[C@@H]2[C@@H](CCN2c2ncccn2)O1 | 3.25 |
| O=C(O)[C@H]1OCC(=O)N(Cc2cccc(Cl)c2)[C@@H]1c1ccccc1 | 22 |
| CC(=O)NCC1CCC2(CCN(c3ncc(C(C)=O)c(C)n3)CC2)O1 (stereo not drawn) | 56.7 |
| OC1(CN2CCCC2)COCCN(c2ncnc3[nH]ccc23)C1 (stereo not drawn) | 19.3 |
| O=C(c1ccco1)N1CCc2c(COCC3CC3)cncc2C1 | -3.88 |
| O=C(Nc1ccnc(OC2CCOC2)c1)c1ccc(F)cc1Cl (stereo not drawn) | 17.6 |
| CCN(CC)c1ncccc1CNCc1cc2ccccc2s1 | 5.91 |
| O=C(CCCN1CCCCC1)N1CCC(c2nnc[nH]2)CC1 | -7.53 |
| CC(C)n1nnc2c(sc3nc(N4CCOCC4)c4c(c32)CCC4)c1=O | 28.6 |
| CCc1cccc2cc(CNCCOC)c(=O)[nH]c12 | 24.95 |

| SMILES | INHIBITION [%] |
| --- | --- |
| c1cnc(N2C[C@H]3CCC[C@@H](CN4CCCC4)[C@H]3C2)nc1 | 9.97 |
| CC(C)OCCCNC(=O)CN1C=Nc2ccccc2S1(=O)=O | 12.7 |
| CS(=O)(=O)N[C@@H]1CCN(Cc2cccnc2)[C@H]1Cc1ccccc1 | 52 |
| CCOC1CCN(C(=O)c2csc(S(N)(=O)=O)c2)CC1 | 62.4 |
| CCc1c(C)n(CC(C)=O)c2nc3ccccc3n2c1=O | 4.66 |
| CC1CN(Cc2noc(C3CC3)n2)CCN1Cc1nccn1C (stereo not drawn) | 55.9 |
| COCc1nc(C(=O)N2CCCC(n3ccnc3C(C)C)C2)cs1 (stereo not drawn) | 19.5 |
| CC(C)c1nc(CN(C)C(=O)c2cn3ccsc3n2)cs1 | 50.5 |
| CNC(=O)C1CN(c2ccc(F)cc2)CCN1 (stereo not drawn) | 41.5 |
| Cc1ccc(S(=O)(=O)NCCCN2CCC(O)CC2)cc1Cl | 51.4 |
| CC(C)S(=O)(=O)N1CCC(c2[nH]ncc2S(C)(=O)=O)C1 (stereo not drawn) | 37.6 |
| CC(=O)N1CCC(N2CCOC(CC3CCCCC3)C2)CC1 (stereo not drawn) | 35.2 |
| c1ccc(CN2CCc3ncnc(-c4ccoc4)c3CC2)nc1 | 12.4 |
| NCC1Cc2cccc(-c3nccc(N4CCC(O)CC4)n3)c2O1 (stereo not drawn) | 92.1 |
| Nc1nc(CC(=O)N2CCCC(CCc3cccc(F)c3)C2)cc(=O)[nH]1 (stereo not drawn) | 7.3 |
| N#Cc1cccnc1N1CCCC(CO)(Cc2ccccc2F)C1 (stereo not drawn) | -17.2 |
| CCc1nnc(Nc2cc(C)nc(C3CCN(c4cnccn4)C3)n2)s1 (stereo not drawn) | 32.3 |
| O=C(Nc1cc(CCC2CCN(CCO)CC2)ccn1)c1ccccn1 | 52.8 |
| Cc1ccc(-c2cc(CN3CCc4cncnc4C3)on2)cc1 | -8.91 |
| CNC(=O)NCC(=O)N1CCCC1Cc1cccc(F)c1 (stereo not drawn) | 10.6 |

| SMILES | INHIBITION [%] |
| --- | --- |
| COC(=O)N1CCC(Oc2ccc(C(=O)NCCN(C)C)cc2Cl)CC1 | -56.4 |
| Cc1cc(-c2cnc(N3CCNC(=O)C3)nc2-c2sccc2C)on1 | 0.301 |
| CC(C)(C)C(=O)N1CCC(n2nc(-c3ccco3)ccc2=O)CC1 | -4.51 |
| Cc1noc(C2(C)CCCN(C(=O)C(C)C)C2)n1 (stereo not drawn) | 12.8 |
| CC(O)CN(Cc1cccc(C(=O)N(C)C)c1)c1ccccc1 (stereo not drawn) | 60.5 |
| Cc1cc(C)n(CC2CN(Cc3ccc4c(c3)OCCO4)CCO2)n1 (stereo not drawn) | 14.3 |
| COCC1CC2(CCN(C(=O)c3cc(C)oc3C)CC2)CN1C(C)C (stereo not drawn) | 6.8 |
| CC(C)CCN1CCNC(=O)C1CC(=O)NCCc1cc(O)ncn1 (stereo not drawn) | 12.8 |
| CSCC[C@H]1CN2CCC[C@H]2CN1Cc1cn(C)nc1C | 5.11 |
| c1ccc(OCc2nnc3n2CCN(Cc2ccco2)C3)nc1 | 24.9 |
| CN(Cc1ccncc1)C(CO)c1cccc(Br)c1 (stereo not drawn) | 4.52 |
| Fc1cccc2[nH]c(CN3CCc4cncnc4C3)nc12 | 52.8 |
| CN(CC(=O)N(C)C1CCCCC1)Cc1nc2c(cnn2C)c(=O)[nH]1 | 55.4 |
| Cc1cccc(CN2CC[C@H]3OCC[C@@]3(C(=O)N3CCOCC3)C2)n1 | 12.6 |
| CCCc1nc(C(C)(C)NC(=O)c2ccnn2C)no1 | 38.3 |
| OC(COCc1cccs1)Cn1cc(Cl)cn1 (stereo not drawn) | 75.2 |
| NC(=O)C1CCCN1Cc1cccc(NC(=O)c2ccsc2)c1 (stereo not drawn) | -18.4 |
| CC(C)(C)S(=O)(=O)CCNC(=O)c1ccc2ccccc2c1 | -35.8 |
